This is one part of the list. Records with an inconclusive call do not appear. Calls of active or inactive are those of the source. The call rests on the fitted dose curve; in most records, active means well fitted inhibition curve with a large enough effect; inconclusive means small, poorly fitted or top-dose-only effect; inactive means no such curve, though single readings can be large or run the other way.
Target: Nicotinamide N-methyltransferase (Homo sapiens) (UniProt P40261)
Experiment: Counterscreen qHTS for Inhibitors of N-terminal methyltransferase 1 (NTMT1): NNMT MTaseGlo assay
Details: NNMT MTase-Glo luminescence, SAH detection; series mostly up to 57.1 µM
Excerpt: Assay Submitter (PI): Rong Huang Ph.D. Purdue University, West Lafayette, IN 47907 The N-terminal methytransferase 1 is the first methyltransferase that methylates protein alpha-N-amines and plays an important role in regulating cell mitosis, chromatin interactions and DNA repair. It is observed to be over-expressed in various cancer patient tissues like malignant melanoma and colorectal cancer tissues. Knockdown of NTMT1 in cancer cells causes cell mitotic defects and enhances sensitivity to DNA damaging chemotherapeutics. […] These critical cellular processes in which NTMT1 is implicated, coupled with emerging links to cellular dysfunction, strengthen the inference that NTMT1 is a compelling novel anticancer target. […] To address this unmet need, a panel of assay is created and established to enable quantitative high-throughput screening (qHTS) for novel, potent, and selective small molecule NTMT1 inhibitors. […] MTaseGlo Assay is a luminescence screen that measure the activity of methyltransferases based on the reaction product S-adenosyl homocysteine (SAH). […]
Materials: NNMT enzyme, SAM, NA, and control is provided by the Huang laboratory. […] 11; Detection; Luminescence; Plates were read using luminescence optics on a ViewLux detector (PerkinElmer). […]

Sequence of Nicotinamide N-methyltransferase (Homo sapiens) (P40261 whole entry, looked up): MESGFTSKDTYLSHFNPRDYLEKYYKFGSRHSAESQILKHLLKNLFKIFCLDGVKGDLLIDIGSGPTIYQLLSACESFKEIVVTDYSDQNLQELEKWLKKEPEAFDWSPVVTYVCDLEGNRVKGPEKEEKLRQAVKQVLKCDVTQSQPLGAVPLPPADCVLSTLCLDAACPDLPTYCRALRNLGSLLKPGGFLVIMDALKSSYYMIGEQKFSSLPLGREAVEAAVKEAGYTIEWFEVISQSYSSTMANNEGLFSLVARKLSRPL

Structure (SMILES)	outcome
COc1cc2ncnc(Nc3cccc(Cl)c3F)c2cc1OC(=O)N1CCN(C)C[C@H]1C	inactive
CC(C)(O)c1ccc2c(c1)C(=O)CC1[C@](C)(CO)CCC[C@]21C (some centres not stated)	inactive

Source: PubChem BioAssay AID1645878 (National Center for Advancing Translational Sciences (NCATS), 2021)
